Data taken from article PMC5540273 (PLoS ONE, 2017).
Where two headings read alike, the source gives them in different places.

Legend:
Settings in all cases: n = 1
DAPK2 = system: DAPK2
DAPK3 = system: DAPK3
DCAMKL1 = system: T1, DCAMKL1
T1 construct: gene DCLK1

DCAMKL2 = system: T2, DCAMKL2
T2 construct: gene DCLK2

DCAMKL3 = system: T3, DCAMKL3
T3 construct: gene DCLK3

DDR1 = system: DDR1
DDR2 = system: DDR2
DLK = system: T4, DLK
T4 construct: gene MAP3K12

DMPK2 = system: T5, DMPK2
T5 construct: gene CDC42BPG

DMPK = system: DMPK
[1] = concentration: 1 μM, replicates: in singlicate
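Further: KINOMEscan kinase panel screen.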

Structure (SMILES)	%Inh (DAPK2; 1 µM) [%]	%Inh (DAPK3; 1 µM) [%]	%Inh (DCAMKL1; 1 µM) [%]	%Inh (DCAMKL2; 1 µM) [%]	%Inh (DCAMKL3; 1 µM) [%]	%Inh (DDR1; 1 µM) [%]	%Inh (DDR2; 1 µM) [%]	%Inh (DLK; 1 µM) [%]	%Inh (DMPK2; 1 µM) [%]	%Inh (DMPK; 1 µM) [%]	%Inh (DAPK2; [1]) [%]	%Inh (DAPK3; [1]) [%]	%Inh (DCAMKL1; [1]) [%]	%Inh (DCAMKL2; [1]) [%]	%Inh (DCAMKL3; [1]) [%]	%Inh (DDR1; [1]) [%]	%Inh (DDR2; [1]) [%]	%Inh (DLK; [1]) [%]	%Inh (DMPK2; [1]) [%]	%Inh (DMPK; [1]) [%]
Cc1ccc(NC(=O)Nc2cccc(C(F)(F)F)c2)cc1 [GSK955403]	3	24	0	0	13	43	65	0	0	0										
Cc1cccc(-c2cc(Nc3ccncc3)c3ccccc3n2)n1 [GSK223675]											0	9	3	0	1	9	0	0	7	0
Cc1cccc(-c2nc(Nc3cccc(C(N)=O)c3)c3ccccc3n2)n1 [GW876019]											0	17	36	0	29	29	8	0	0	0
Cn1cncc1-c1ccc2ncnc(Nc3ccc(OCc4ccccc4)cc3)c2c1 [GW320571]											0	56	0	0	31	18	4	35	0	9
CS(=O)(=O)c1ccc(-c2c(-c3ncn[nH]3)sc(N3CCOCC3)c2C#N)cc1											0	0	19	23	19	0	18	53	15	0
Fc1cccc(COc2nnc(-c3ccc4c(c3)CCO4)o2)c1											0	0	9	0	0	0	12	0	0	0
Cc1cccc(-c2nc(-c3ccc(S(C)(=O)=O)cc3)sc2-c2ccnc(NCCc3ccccc3)c2)c1											15	0	5	0	8	98.1	79	0	10	16
O=C(Nc1n[nH]c2cc(-c3cccc(F)c3F)ccc12)C1CC1 [SB-733894]											24	35	21	0	0	0	0	0	0	0
O=C(Nc1n[nH]c2nc(-c3nccs3)c(Br)cc12)C1CC1 [SB-742251]											0	6	4	0	0	0	26	34	0	0
O=S(=O)(c1ccc(-c2ccnc3[nH]ccc23)cc1)N1CCCC1 [GSK846226]											48	76	23	0	0	0	0	0	15	3
COC(=O)c1c(-c2ccccc2)c2cc(C(=O)O)ccc2c(=O)n1Cc1ccccc1											0	0	5	4	26	92.6	63	0	0	12
COc1ccc(Nc2nccc(-c3cccc(NC(=O)c4cc5cc(F)ccc5[nH]4)c3)n2)cc1 [GSK1229782]											11	6	4	0	4	0	39	37	13	25
CC(C)(C)c1ccc(C(=O)Nc2cn3cc(Cl)ccc3n2)cc1											0	3	15	0	18	0	20	0	0	0
Cc1cccc(-c2nc(C)cc(Nc3ccncc3)n2)n1 [GSK257997]											2	14	11	3	13	0	1	0	89	0
COc1cc2nccc(Nc3ccc(NC(=O)c4ccc(C)cc4)c(O)c3)c2cc1OC.Cl [GW440132]											8	19	8	7	16	0	5	6	0	0
Nc1ncnc2[nH]c(-c3ccccc3)nc12 [AH5015]											0	27	11	0	13	0	13	21	0	0
O=C(Nc1n[nH]c2nc(-c3nccs3)c(Br)cc12)C1CCCC1 [SB-742609]											0	5	9	16	0	0	11	14	0	0
